GPR151 ag = activators of human GPR151, primary screen, cell-based, PathHunter beta-arrestin, luminescence; G-protein coupled receptor 151 (Homo sapiens), Q8TDV0; PathHunter beta-arrestin GPR151 cells; AID 1508602, 2020; 1% of 650,000 active; activation, % at 11.2 µM; in the data active means activation above about 4.9%;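 further: 0% = median of compound wells and 100% = cells with positive control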
Target sequence (Q8TDV0 whole entry, looked up): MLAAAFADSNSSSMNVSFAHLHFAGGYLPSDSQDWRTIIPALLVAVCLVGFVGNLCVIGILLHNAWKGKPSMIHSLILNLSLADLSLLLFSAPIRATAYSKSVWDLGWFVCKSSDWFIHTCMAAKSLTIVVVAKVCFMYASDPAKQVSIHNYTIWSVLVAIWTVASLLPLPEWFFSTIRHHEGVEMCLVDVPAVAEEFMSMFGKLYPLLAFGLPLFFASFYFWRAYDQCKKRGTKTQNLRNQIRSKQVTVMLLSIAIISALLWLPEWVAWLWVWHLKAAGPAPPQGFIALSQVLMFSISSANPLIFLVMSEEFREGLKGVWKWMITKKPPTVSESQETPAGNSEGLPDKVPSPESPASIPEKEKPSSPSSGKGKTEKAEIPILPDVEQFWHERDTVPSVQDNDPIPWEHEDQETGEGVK
FBW7 act = FBW7 E3 ligase activators, primary screen, biochemical, AlphaScreen, human | AlphaScreen FBW7–phospho-cyclin E peptide binding, activator screen | normalized activity (activation), % at 26.1 µM | 0.13% of 650,000 active | AID 1259310, 2017; in the data active means normalized activity above about 1.9%;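 further: purified mutant Fbw7 with reduced substrate affinity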
MITF primary = MITF inhibitors, primary screen, biochemical, AlphaScreen, human. Microphthalmia-associated transcription factor (Homo sapiens), O75030. AlphaScreen MITF homodimerization, bead proximity signal. inhibition, % at 2.6 µM. 0.91% of 650,000 active; in the data active means inhibition above about 50%;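 further: 0% = vehicle wells with protein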
TEAD-YAP block = TEAD-YAP interaction inhibition, primary screen, TEAD-YAP interaction inhibitor project, luminescence, HEK-TIYL cells; TEAD-Gal4/YAP UAS-luciferase luminescence; inhibition, % at 9.12 µM; 1.4% of 640,000 active; in the data active means inhibition above about 32%;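 further: 0% = median of test compound wells and 100% = reference inhibitor wells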
GPR151 conf act = GPR151 activators, triplicate retest, confirmation, cell-based, PathHunter beta-arrestin, luminescence; shares compounds with GPR151 ag; activation, % at 11.2 µM; 6,700 tested, under 10 active; GPR151 PathHunter beta-arrestin cells, 90 min; % of EA-reagent control over plate median;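 active means mean percent activation across replicates above the confirmation screen cutoff of 4.91%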
GPR119 counter = GPR119 activators in beta-arrestin cells, counter-screen for GPR151 activator project, cell-based, PathHunter beta-arrestin, luminescence, triplicate; activation, % at 11.2 µM; 0.3% of 6,700 active; 90 min; 0 = compound-well median, 100 = enzyme-acceptor control; shares compounds with GPR151 ag; AID 1508611, 2020;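 active means mean percent activation in the counterscreen above 29.09%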;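 further: counterscreen on off-target GPR119 to flag nonselective hits from the GPR151 activator screen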
* = called active by the depositor; nt = not tested or not shown. An excerpt weighted towards active compounds, which were near 3.4% of everything screened.

SMILES | GPR151 ag | FBW7 act | MITF primary | TEAD-YAP block | GPR151 conf act | GPR119 counter
COc1cc(C=Nc2ccc(C)c(F)c2)ccc1OC(C)=O | 34* | 0 | -9 | 4 | 0 | -11
COc1ccc(-c2csc(Nc3ccccc3)n2)cc1F | 6.5* | 0 | 7 | -68 | 2 | 1
CC1(C)CC(=O)C(C=Nc2ccc(NC3=C(C#N)C(=O)CC(C)(C)C3)cc2)=C(O)C1 | 7.1* | 0 | 16 | -1 | 1 | -2
C=CCNC(=O)C(C)N(c1ccccc1)S(C)(=O)=O (stereo not drawn) | 8.2* | 1 | -1 | -2 | -1 | -10
Cc1ccccc1C(=O)Nc1ccc(C(=O)OC(C)C)cc1 | -1 | 0 | 1 | -25 | nt | nt
Cc1cc(C)cc(NS(=O)(=O)c2ccc(-c3cc(C)no3)cc2)c1 | 8.2* | 0 | -11 | 58* | 1 | -6
N#CCCn1cc(C(=O)N2CCOCC2)c(-c2ccc([N+](=O)[O-])cc2)n1 | -2 | 1 | 14 | 11 | nt | nt
CC(=O)Nc1ccc(OCC(O)CNC2CCCC2)cc1 (stereo not drawn) | 5.5* | 0 | 24 | -1 | 1 | 12
CCOc1ccc(C(=O)Oc2cccc3cccnc23)cc1[N+](=O)[O-] | 1 | 0 | 15 | 6 | nt | nt
CN(C)c1cccc(C(=O)OCc2nnc(-c3ccccc3)o2)c1 | 6.6* | 0 | -2 | 3 | -1 | -1
CCOC(=O)c1[nH]c2ccccc2c1NC(=O)Cc1cccc2ccccc12 | 2 | 0 | 7 | 3 | nt | nt
Cn1c2ccccc2c(=O)c2ccccc21 | 0 | 0 | -6 | -38 | nt | nt
COc1ccc(S(=O)(=O)N2CCCN(Cc3ccccc3)CC2)cc1 | -1 | 0 | 17 | 4 | nt | nt
O=C(O)c1ccc(Sc2cccc(Cl)c2)c([N+](=O)[O-])c1 | 1 | 0 | 1 | 0 | nt | nt
COc1ccc(N2C(=O)/C(=C/c3cccs3)C(=O)NC2=S)c(OC)c1 | 5.2* | 0 | 8 | 8 | 0 | 2
CC1(C)[C@@H](O)CC[C@]2(C)[C@H]3C(=O)C=C4[C@@H]5C[C@@](C)(C(=O)O)CC[C@]5(C)CC[C@@]4(C)[C@]3(C)CC[C@@H]12 | -1 | 0 | -12 | 9 | nt | nt
CC(C)CCNC(=O)C1CCC(=O)N1C(C)C (stereo not drawn) | 5.2* | 0 | 8 | -6 | 1 | 4
CC(C)CC(=O)N/N=C/c1ccc(OC2CSC2)cc1 | 0 | 0 | 0 | -15 | nt | nt
CC1=NOC(=O)/C1=C\c1ccc(-c2ccc(Cl)c(C(=O)O)c2)o1 | 0 | 0 | 15 | -1 | nt | nt
O=C(CSc1nc(Nc2ccc(F)c(F)c2)c2ccccc2n1)c1ccc(F)cc1 | 5.1* | 0 | 5 | 13 | -1 | 0
COc1ccc(/C(O)=C2\C(=O)C(=O)N(c3ccc(C(=O)O)cc3)C2c2ccccc2)cc1 (stereo not drawn) | 9.3* | 0 | 31 | -35 | 0 | 11
COC(=O)C1=CN(Cc2ccc(OC)cc2)C=C(C(=O)OC)C1c1cccc(OC)c1 | -2 | 1 | -23 | -11 | nt | nt
COc1ccccc1C1CC(c2ccc(Cl)cc2)Nc2nnnn21 (stereo not drawn) | 5.2* | 0 | 8 | 1 | 0 | -11
COc1ccc(Cl)cc1NC(=O)CN1CCC(n2nnc3ccccc32)CC1 | 5.3* | 0 | 14 | -23 | 0 | -2
Cc1ccccc1-n1nc2c(c1NC(=O)COc1ccc(Cl)cc1Cl)CS(=O)(=O)C2 | 8.8* | 0 | 7 | -2 | 0 | 8
SMILES | GPR151 ag | FBW7 act | MITF primary | TEAD-YAP block | GPR151 conf act | GPR119 counter
Cc1cc(NC(=O)CSc2nc3ccsc3c(=O)n2-c2ccc(C(N)=O)cc2)no1 | 5.0* | 0 | -4 | -9 | 0 | 13
COc1ccc(CNS(=O)(=O)c2ccc3[nH]cc(C(=O)O)c(=O)c3c2)cc1 | -1 | 0 | 24 | 8 | nt | nt
c1ccc(-c2ccc3cnc(Nc4ccc(-n5cnc(N6CCOCC6)n5)cc4)nc3c2)cc1 | 0 | 0 | 16 | -3 | nt | nt
CC(C)C(=O)Nc1ccc(NC(=O)c2ccccc2Cl)nc1 | 6.9* | 0 | 2 | -39 | 1 | 9
CC/C=C\C/C=C\C/C=C\C/C=C\C/C=C\CCCC(=O)OCC | 1 | 0 | -3 | -9 | nt | nt
O=C(OCc1nc2ccccc2s1)c1ccc(O)cc1 | -6 | 0 | 6 | -13 | nt | nt
COc1ccc(N=C2SC(C(=O)N3CCN(c4ccccn4)CC3)CC(=O)N2C)cc1 (stereo not drawn) | 1 | 0 | -6 | 10 | nt | nt
COC(=O)C1=C(C)NC2=C(C(=O)CC(c3cccs3)C2)C1c1cccc(OC)c1 (stereo not drawn) | 3 | 0 | -4 | 22 | nt | nt
O=C(Cc1cccs1)NCC1(c2ccc(F)cc2)CC1 | 12* | 0 | -1 | 1 | 1 | -5
CCOCCn1ccc2c(OCC(=O)Nc3ccc(F)cc3F)cccc2c1=O | 2 | 0 | 6 | 4 | nt | nt
Cc1nonc1NC(=O)CN1CCN(c2ccccc2)CC1 | 1 | 0 | 7 | 0 | nt | nt
CC(C)(COC(=O)c1cccc2ccccc12)N=C1NS(=O)(=O)c2ccccc21 | 6.1* | 0 | -8 | -1 | 1 | 12
COc1ccc(N2C(=O)NC(=O)/C(=C/c3cccn3-c3cccc([N+](=O)[O-])c3)C2=O)cc1 | 4.9* | 0 | 15 | 0 | 0 | 4
CCOC(=O)C1CCN(Cc2ccc(OC)cc2OC)CC1 | 2 | 0 | 24 | 6 | nt | nt
O=C(Nc1c2c(nn1-c1ccc(Cl)cc1)CS(=O)(=O)C2)C1(c2ccc(Cl)cc2)CCCC1 | 0 | 0 | 12 | -9 | nt | nt
O=C(CN1CCCCC1)Nc1c2c(nc3ccccc13)N(c1ccccc1)CC2 | 1 | 0 | 32 | 0 | nt | nt
O=C(NCCc1ccc(O)cc1)c1cccc(N2CCC(N3CCOCC3)CC2)n1 | 5.6* | 0 | 2 | 4 | -1 | -15
COc1ccc(N2C(=O)CC(S/C(N)=N/N=C(\C)c3ccc(F)cc3)C2=O)cc1 (stereo not drawn) | 0 | 0 | -1 | 11 | nt | nt
Cc1nc(SCC(=O)Nc2nc3ccccc3s2)c2c(=O)n(C)c(=O)n(C)c2n1 | 0 | 1 | -8 | 2 | nt | nt
CN(Cc1ccccc1)C(=O)CCC1CCN(C(=O)c2cc[n+]([O-])cc2)CC1 | 5.6* | 0 | 14 | 0 | 1 | 6
